Test [1] in a line: qHTS of pediatric cancer cell lines to identify multiple opportunities for drug repurposing: Primary screen for SK-N-MC cells (AID 1347093). Note: potency is the fitted concentration of half-maximal effect. A digest of the protocol:
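Metabolically active cells were quantified by ATP-dependent luminescence (CellTiter-Glo, 15 min at room temperature) following 48 h treatment. Cells had been plated at 500-1,000 per well and settled for 5 h beforehand.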

A short description of test [2]: qHTS of pediatric cancer cell lines to identify multiple opportunities for drug repurposing: Primary screen for BT-37 cells (AID 1347094). Note: potency is the fitted concentration of half-maximal effect. The essentials: (§1)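 Plated cells (500-1,000 per well, growth media) were allowed to settle for 5 hours, treated with compound dilutions for 48 hours, then lysed with CellTiter-Glo for 15 min at room temperature before luminescence reading.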

A short description of test [3]: qHTS of pediatric cancer cell lines to identify multiple opportunities for drug repurposing: Primary screen for U-2 OS cells (AID 1347096). Note: nearly all actives have a fitted effect of over 50% in size. A digest of the protocol:
(§2)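 Viability after 48 h compound treatment at 37C, 500-1,000 cells/well, read as ATP luminescence with CellTiter-Glo. Primary screens used 11-point (MIPE, 0.78 nM-46 µM) or 8-point (NPC, 0.59 nM-46 µM) final concentrations; follow-up screens used 11-point dilutions.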
Background: qHTS replaces the single test concentration by a dilution series.

The nature of test [4]: qHTS of pediatric cancer cell lines to identify multiple opportunities for drug repurposing: Primary screen for Saos-2 cells (AID 1347097). Note: nearly all actives have a fitted effect of over 40% in size. Note: potency is the fitted concentration of half-maximal effect. The essentials:
as §1

Test [5] is described as follows: qHTS of pediatric cancer cell lines to identify multiple opportunities for drug repurposing: Primary screen for SK-N-SH cells (AID 1347098).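 Note: DMSO served as neutral control and bortezomib at 2.3 µM as positive control; nearly all actives have a fitted effect of over 65% in size.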 A digest of the protocol: (§3)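 Cells (500-1,000/well) rested 5 h, then received compounds for 48 h; metabolically active cells were measured by CellTiter-Glo luminescence. Final concentrations spanned up to 46 µM (MIPE, 11-point) or 0.59 nM-46 µM (NPC, 8-point) in primary screens, 11-point in follow-ups.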

A short description of test [6]: qHTS of pediatric cancer cell lines to identify multiple opportunities for drug repurposing: Primary screen for NB1643 cells (AID 1347099). Note: nearly all actives have a fitted effect of over 50% in size. The essentials:
as §1

Test [7] can be described thus: qHTS of pediatric cancer cell lines to identify multiple opportunities for drug repurposing: Primary screen for LAN-5 cells (AID 1347100). A digest of the protocol:
as §2

Test [8] can be described thus: qHTS of pediatric cancer cell lines to identify multiple opportunities for drug repurposing: Primary screen for BT-12 cells (AID 1347101). Note: nearly all actives have a fitted effect of over 25% in size. Note: potency is the fitted concentration of half-maximal effect. A digest of the protocol:
as §3

The nature of test [9]: qHTS of pediatric cancer cell lines to identify multiple opportunities for drug repurposing: Primary screen for Rh18 cells (AID 1347102). Note: nearly all actives have a fitted effect of over 65% in size. The essentials: as §2
Test [10] is described as follows: qHTS of pediatric cancer cell lines to identify multiple opportunities for drug repurposing: Primary screen for OHS-50 cells (AID 1347103). Note: nearly all actives have a fitted effect of over 40% in size. Note: potency is the fitted concentration of half-maximal effect. The essentials:
as §3

A short description of test [11]: qHTS of pediatric cancer cell lines to identify multiple opportunities for drug repurposing: Primary screen for RD cells (AID 1347104). Note: nearly all actives have a fitted effect of over 55% in size. Note: potency is the fitted concentration of half-maximal effect. A digest of the protocol: as §1
Test [12] is described as follows: qHTS of pediatric cancer cell lines to identify multiple opportunities for drug repurposing: Primary screen for MG 63 (6-TG R) cells (AID 1347105). Note: nearly all actives have a fitted effect of over 50% in size. A digest of the protocol: as §1
Test [13] is described as follows: qHTS of pediatric cancer cell lines to identify multiple opportunities for drug repurposing: Primary screen for Rh30 cells (AID 1347107). Note: series mostly up to about 46 µM; nearly all actives have a fitted effect of over 75% in size. The essentials: as §2
Test [14] in a line: qHTS of pediatric cancer cell lines to identify multiple opportunities for drug repurposing: Primary screen for Rh41 cells (AID 1347108).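 Note: series mostly up to about 46 µM; luminescence drop marks cytotoxic hits; nearly all actives have a fitted effect of over 70% in size.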 A digest of the protocol: as §1
The nature of test [15]: qHTS of pediatric cancer cell lines to identify multiple opportunities for drug repurposing: Primary screen for NB-EBc1 cells (AID 1347095). The essentials:
as §1

Test [16] can be described thus: qHTS of pediatric cancer cell lines to identify multiple opportunities for drug repurposing: Primary screen for control Hh wild type fibroblast cells (AID 1347106).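 Note: series mostly up to about 46 µM; a drop in luminescence marks cytotoxicity and a rise apparent proliferation; nearly all actives have a fitted effect of over 55% in size.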 A digest of the protocol: as §2

Results filed as inconclusive are left out. Active and inactive are the calls of the source. Calls come from the whole dose curve; as a rule, active = well fitted curve in the direction sought with a large enough effect; inconclusive = small, poorly fitted or top-dose-only effect, or another doubt; inactive = no such curve, though single readings can be large; an effect the other way counts as inactive or inconclusive.

On to `CCCOc1ccccc1-c1nc2n[nH]nc2c(=O)[nH]1`, for which the Potency entry in test [1], in [2], in test [3], in [4], in [5] and in test [6] was “inactive” throughout. In addition, the Potency result in test [7], in [8], in test [9], in test [10], in test [11] and in test [12] was “inactive” each time. Besides, the Potency entry in test [13] and in test [14] was “inactive” each time.

Take `CNCCC(Oc1ccccc1OC)c1ccccc1` (stereo not drawn): the Potency result in test [1], in [2], in test [15], in test [4], in test [5] and in test [6] was “inactive” in each case. The Potency result in [7], in [8], in test [9], in [11], in test [12] and in [13] was “inactive” throughout. Further, in test [14], the Potency result is “inactive”. Moreover, in [16], the call was inactive.

For the molecule `NC(=O)c1ncn([C@@H]2O[C@H](CO)[C@@H](O)[C@H]2O)c1O`, the Potency result in test [1], in test [2], in [3], in [4], in test [5] and in test [6] was “inactive” each time. Moreover, the Potency result in test [7], in test [8], in [9], in test [10], in test [11] and in test [12] was “inactive” throughout. Further, the Potency result in [13] and in test [14] was “inactive” throughout. In addition, the call in test [16] was inactive.

Consider `CC(C(=O)O)c1ccc(CC2CCCC2=O)cc1` (stereo not drawn), for which the Potency entry in test [1], in test [2], in [15], in test [4], in test [5] and in test [6] was “inactive” in each case. The Potency entry in [7], in [8], in test [9], in test [11], in test [12] and in test [13] was “inactive” throughout. In addition, the Potency entry in test [14] is “inactive”. For the same molecule, the molecule was called inactive in test [16].

With `c1ccc2c(c1)CCCC2C1=NCCN1` (stereo not drawn), the Potency result in test [1], in test [2], in test [3], in test [4], in test [5] and in test [6] was “inactive” in each case. The Potency result in test [7], in [8], in test [9], in test [10], in test [11] and in test [12] was “inactive” in each case. Further, the Potency result in [14] is “inactive”.

As to `CC(C)(C)c1ccc(C(=O)CCCN2CCC(OC(c3ccccc3)c3ccccc3)CC2)cc1`, the Potency in test [1] was 21.1 µM (active); in test [2], 27.6 µM (active); in test [4] it was 26.6 µM (active); in test [8], 19.5 µM (active); in test [10], 15.5 µM (active); in test [11], 21.1 µM (active). Moreover, the Potency entry in test [5] is “inactive”. In addition, the molecule was called inactive in [16].

Regarding `COc1cc(Cc2cnc(N)nc2N)cc(OC)c1OC`, the Potency entry in test [2], in [15], in test [3], in test [4], in [5] and in test [6] was “inactive” each time. The Potency result in test [7], in test [8], in test [9], in test [10], in [11] and in test [12] was “inactive” throughout. Also, the Potency result in test [13] and in [14] was “inactive” throughout.

`CCN1CCC[C@H]1CNC(=O)c1c(O)c(Cl)cc(Cl)c1OC`: the Potency result in test [1], in test [2], in test [3], in test [4], in test [5] and in test [6] was “inactive” each time. The Potency result in test [7], in test [9], in [10], in test [11] and in [12] was “inactive” each time.

As to `Cc1cc(C)c(/C=C2\C(=O)Nc3ccccc32)[nH]1`, the Potency in [1] is 18.8 µM (active). For the same molecule, the Potency result in test [2], in test [5], in test [6], in [7], in [8] and in test [9] was “inactive” each time. The Potency entry in test [11], in test [12] and in test [14] was “inactive” in each case. Besides, in test [16], the molecule was called inactive.

As for `CCN(Cc1ccncc1)C(=O)C(CO)c1ccccc1` (stereo not drawn), the Potency entry in [2], in test [15], in [3], in test [4], in test [5] and in test [6] was “inactive” each time. The Potency entry in test [7], in test [8], in [9], in test [11], in test [12] and in test [13] was “inactive” each time. For the same molecule, the Potency result in test [14] was “inactive”. In addition, the call in test [16] was inactive.

Turning to `CCN(CC)CC(=O)Nc1c(C)cccc1C`, the Potency result in test [1], in test [2], in test [4], in [5], in [6] and in test [7] was “inactive” in each case. Besides, the Potency result in test [8], in test [9], in [10], in [11], in [12] and in test [13] was “inactive” each time. Further, the Potency result in [14] was “inactive”.

`NC/C=C/C(=O)O`: the Potency result in test [1], in test [2], in [4], in test [5], in [6] and in [7] was “inactive” in each case. The Potency result in [8], in test [9], in [10], in [11] and in [12] was “inactive” each time. Further, the outcome in test [16] was inactive.

Values taken from PubChem BioAssay (NCATS).
